Results from PubChem BioAssay.
Calls of active or inactive are those of the source.

Tests used:
[1] = system: PRMT1 (protein arginine N-methyltransferase 1); assay: small molecules binding arginine methyltransferase PRMT1 – biochemical, small-molecule microarray, 635 nm fluorescence, primary screen (AID 1088); details: higher = more signal;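 also: binding of Prmt1 protein to compounds spotted on small-molecule microarray slides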
[2] = growth effects on S. cerevisiae YJM789 – YJM789 clinical isolate, OD600, 24 h, basal, primary screen (AID 1089); details: higher = more signal, called active from +8 up or from −8 down;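 also: growth of clinical yeast isolate S. cerevisiae YJM 789 seeded 1000 cells per well; test concentration not given here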
[3] = S. pombe growth modifiers, basal conditions – strain 972, OD600, 24 h, no modulator, primary screen (AID 1090);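 also: basal condition with compound alone and no growth modifier present; test concentration not given here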; details: S. pombe 972 growth, higher = more signal, called active from +8 up or from −8 down
[4] = budding yeast growth modifiers under rapamycin – strain BY4716, OD600, 96 h, primary screen (AID 1091); also: test concentration not given here; details: S. cerevisiae BY4716 + rapamycin, higher = more signal, called active from +8 up or from −8 down
[5] = target: Torsin-1A-interacting protein 2 (Homo sapiens) (UniProt Q8NFQ8); assay: small molecules binding lysate-expressed LULL1 – cell lysate, human LULL1 lysate, 635/667 nm fluorescence, primary screen (AID 1092); details: small-molecule microarray, hLULL1 lysate binding, 635 nm fluorescence; higher = more signal;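 also: probe is lysate of COS7 cells overexpressing human LULL1; score merges per-feature 667 nm fluorescence with signal-to-noise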
[6] = optical density change of DRC41 E. coli – strain DRC41, OD650, 24 h, E. coli filamentation project, primary screen (AID 1093);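 also: MC1000 strain lacking acrAB efflux and sulA so SOS filamentation is blocked; test concentration not given here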; details: E. coli DRC41 growth, higher = more signal, called active from +8 up or from −8 down
[7] = probe aLefty2 binding to arrayed compounds – biochemical, biotinylated probe, 635/667 nm fluorescence, primary screen (AID 1094); details: small-molecule microarray, higher = more signal;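 also: score merges spot fluorescence near 667 nm with spot signal-to-noise ratio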
[8] = system: Noggin (protein binding on small-molecule microarray); assay: small molecules binding Noggin protein – biochemical, 635/667 nm fluorescence, primary screen (AID 1095); details: 635 nm fluorescence, higher = more signal;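 also: score merges 667 nm feature fluorescence with signal to noise over triplicate slides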
[9] = target: Neurogenic locus notch homolog protein 3 (Homo sapiens) (UniProt Q9UM47); assay: small molecules binding NOTCH3 protein – biochemical, 635/667 nm fluorescence, primary screen (AID 1096); details: small-molecule microarray, 635 nm fluorescence, higher = more signal
[10] = probe aEGFR binding to arrayed compounds – biochemical, biotinylated probe, 635/667 nm fluorescence, primary screen (AID 1097); details: small-molecule microarray, higher = more signal;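 also: probe is a biotinylated anti-EGFR antibody binding compounds printed on slides; score combines fluorescence near 667 nm and signal to noise of each spot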
[11] = system: Plasmodium falciparum Sir2 (PF13_0152, Sir2A); assay: Plasmodium falciparum Sir2A binding compounds – biochemical, small-molecule microarray, 635 nm fluorescence, primary screen (AID 1098); details: fluorescence 635 nm, higher = more signal;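 also: score merges spot fluorescence intensity with its signal-to-noise ratio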
[12] = probe aDKK1 binding to arrayed compounds – biochemical, biotinylated probe, 635/667 nm fluorescence, primary screen (AID 1099); details: small-molecule microarray, higher = more signal;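 also: score merges 667nm spot fluorescence with signal to noise across triplicate slides; reference of the scale not given here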
[13] = probe aCHRDL2 binding to arrayed compounds – biochemical, biotinylated probe, 635/667 nm fluorescence, primary screen (AID 1100); details: small-molecule microarray, higher = more signal
[14] = change in splice reporter luminescence, either direction, cell-based, HEK293, spliceosome inhibition project, primary screen (AID 1101); details: HEK293 splicing luciferase reporter, 24 h, higher = more signal, called active from +8 up or from −8 down;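 also: HEK293 cells carrying a splicing-competent luciferase reporter gene; test concentration not given here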
[15] = target: Fibroblast growth factor 10 (Homo sapiens) (UniProt O15520); assay: compounds binding fibroblast growth factor 10 – biochemical, small-molecule microarray, 635 nm fluorescence, primary screen (AID 1102); details: FGF10 binding, fluorescence 635 nm, higher = more signal
[16] = system: glycogen synthase kinase-3 (GSK3A per assay name; protocol says GSK3B); assay: compounds binding glycogen synthase kinase-3 – biochemical, small-molecule microarray, 635 nm fluorescence, GSK3A, primary screen (AID 1103); details: fluorescence 635 nm, higher = more signal; also: the record names both GSK3A and GSK3B
[17] = target: Epidermal growth factor receptor (Homo sapiens) (UniProt P00533); assay: compounds binding epidermal growth factor receptor – biochemical, small-molecule microarray, 635 nm fluorescence, primary screen (AID 1104); details: EGFR binding, higher = more signal;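 also: score merges 667 nm emission intensity with spot signal to noise over triplicate slides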
[18] = target: Follistatin-related protein 3 (Homo sapiens) (UniProt O95633); assay: compounds binding follistatin-related protein 3 – biochemical, small-molecule microarray, 635 nm fluorescence, primary screen (AID 1105); details: FSTL3 binding, higher = more signal;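 also: score merges emission near 667 nm and signal to noise per printed spot across three slides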
[19] = target: Dickkopf-related protein 1 (Homo sapiens) (UniProt O94907); assay: small molecules binding DKK1 protein – biochemical, small-molecule microarray, 635 nm fluorescence scan, primary screen (AID 1106); details: higher = more signal;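 also: score merges emission near 667 nm with signal to noise over three replicate slides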
[20] = system: Inhibin beta A chain (activin A); assay: small molecules binding activin A – biochemical, small-molecule microarray, 635 nm fluorescence scan, primary screen (AID 1107); details: INHBA, higher = more signal;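 also: mouse activin A protein probed at 4.33 µg/mL on printed slides; score merges bound-protein fluorescence near 667 nm with spot signal-to-noise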

Chain of Epidermal growth factor receptor (Homo sapiens) (P00533 whole entry, looked up): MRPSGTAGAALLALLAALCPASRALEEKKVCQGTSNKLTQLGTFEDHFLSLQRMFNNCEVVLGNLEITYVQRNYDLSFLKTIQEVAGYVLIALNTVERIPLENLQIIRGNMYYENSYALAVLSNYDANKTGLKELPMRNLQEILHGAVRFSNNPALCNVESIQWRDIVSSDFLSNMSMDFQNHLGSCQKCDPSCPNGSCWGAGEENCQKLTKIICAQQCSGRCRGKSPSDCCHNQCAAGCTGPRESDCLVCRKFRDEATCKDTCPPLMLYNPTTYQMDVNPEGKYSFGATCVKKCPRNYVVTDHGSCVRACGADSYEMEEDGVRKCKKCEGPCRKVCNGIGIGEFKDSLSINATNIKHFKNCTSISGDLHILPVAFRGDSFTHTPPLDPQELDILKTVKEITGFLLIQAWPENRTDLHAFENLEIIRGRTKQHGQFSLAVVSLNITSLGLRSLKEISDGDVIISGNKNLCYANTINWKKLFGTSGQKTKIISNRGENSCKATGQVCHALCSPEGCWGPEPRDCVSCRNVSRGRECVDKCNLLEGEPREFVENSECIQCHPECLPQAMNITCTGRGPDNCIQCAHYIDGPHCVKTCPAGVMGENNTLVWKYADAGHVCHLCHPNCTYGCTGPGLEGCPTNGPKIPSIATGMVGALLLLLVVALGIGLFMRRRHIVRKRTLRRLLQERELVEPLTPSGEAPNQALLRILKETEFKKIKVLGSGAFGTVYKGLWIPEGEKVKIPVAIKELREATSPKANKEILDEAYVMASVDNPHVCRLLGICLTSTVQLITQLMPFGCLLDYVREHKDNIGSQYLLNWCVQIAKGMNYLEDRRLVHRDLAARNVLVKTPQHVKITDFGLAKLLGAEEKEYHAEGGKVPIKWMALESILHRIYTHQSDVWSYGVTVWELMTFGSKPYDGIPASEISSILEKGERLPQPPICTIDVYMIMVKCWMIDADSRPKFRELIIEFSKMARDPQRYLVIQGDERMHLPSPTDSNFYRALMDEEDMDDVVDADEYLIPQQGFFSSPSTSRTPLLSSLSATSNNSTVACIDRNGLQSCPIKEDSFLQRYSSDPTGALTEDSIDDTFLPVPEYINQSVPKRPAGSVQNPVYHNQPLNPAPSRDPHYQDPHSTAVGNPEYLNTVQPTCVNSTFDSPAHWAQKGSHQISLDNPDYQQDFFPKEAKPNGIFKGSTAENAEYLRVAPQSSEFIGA
Chain of Torsin-1A-interacting protein 2 (Homo sapiens) (Q8NFQ8 whole entry, looked up): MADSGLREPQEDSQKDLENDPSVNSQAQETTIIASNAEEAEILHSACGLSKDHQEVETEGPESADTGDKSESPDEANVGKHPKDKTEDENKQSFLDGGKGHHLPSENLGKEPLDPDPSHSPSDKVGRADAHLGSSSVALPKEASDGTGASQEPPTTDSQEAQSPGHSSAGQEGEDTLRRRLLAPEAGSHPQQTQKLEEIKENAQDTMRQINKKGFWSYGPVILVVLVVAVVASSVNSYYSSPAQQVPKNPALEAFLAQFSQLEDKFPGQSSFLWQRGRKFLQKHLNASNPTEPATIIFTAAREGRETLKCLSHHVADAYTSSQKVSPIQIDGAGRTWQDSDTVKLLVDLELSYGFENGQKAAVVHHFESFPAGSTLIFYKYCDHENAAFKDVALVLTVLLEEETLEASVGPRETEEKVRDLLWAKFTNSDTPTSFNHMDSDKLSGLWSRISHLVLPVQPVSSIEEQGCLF
Chain of Neurogenic locus notch homolog protein 3 (Homo sapiens) (Q9UM47 whole entry, looked up): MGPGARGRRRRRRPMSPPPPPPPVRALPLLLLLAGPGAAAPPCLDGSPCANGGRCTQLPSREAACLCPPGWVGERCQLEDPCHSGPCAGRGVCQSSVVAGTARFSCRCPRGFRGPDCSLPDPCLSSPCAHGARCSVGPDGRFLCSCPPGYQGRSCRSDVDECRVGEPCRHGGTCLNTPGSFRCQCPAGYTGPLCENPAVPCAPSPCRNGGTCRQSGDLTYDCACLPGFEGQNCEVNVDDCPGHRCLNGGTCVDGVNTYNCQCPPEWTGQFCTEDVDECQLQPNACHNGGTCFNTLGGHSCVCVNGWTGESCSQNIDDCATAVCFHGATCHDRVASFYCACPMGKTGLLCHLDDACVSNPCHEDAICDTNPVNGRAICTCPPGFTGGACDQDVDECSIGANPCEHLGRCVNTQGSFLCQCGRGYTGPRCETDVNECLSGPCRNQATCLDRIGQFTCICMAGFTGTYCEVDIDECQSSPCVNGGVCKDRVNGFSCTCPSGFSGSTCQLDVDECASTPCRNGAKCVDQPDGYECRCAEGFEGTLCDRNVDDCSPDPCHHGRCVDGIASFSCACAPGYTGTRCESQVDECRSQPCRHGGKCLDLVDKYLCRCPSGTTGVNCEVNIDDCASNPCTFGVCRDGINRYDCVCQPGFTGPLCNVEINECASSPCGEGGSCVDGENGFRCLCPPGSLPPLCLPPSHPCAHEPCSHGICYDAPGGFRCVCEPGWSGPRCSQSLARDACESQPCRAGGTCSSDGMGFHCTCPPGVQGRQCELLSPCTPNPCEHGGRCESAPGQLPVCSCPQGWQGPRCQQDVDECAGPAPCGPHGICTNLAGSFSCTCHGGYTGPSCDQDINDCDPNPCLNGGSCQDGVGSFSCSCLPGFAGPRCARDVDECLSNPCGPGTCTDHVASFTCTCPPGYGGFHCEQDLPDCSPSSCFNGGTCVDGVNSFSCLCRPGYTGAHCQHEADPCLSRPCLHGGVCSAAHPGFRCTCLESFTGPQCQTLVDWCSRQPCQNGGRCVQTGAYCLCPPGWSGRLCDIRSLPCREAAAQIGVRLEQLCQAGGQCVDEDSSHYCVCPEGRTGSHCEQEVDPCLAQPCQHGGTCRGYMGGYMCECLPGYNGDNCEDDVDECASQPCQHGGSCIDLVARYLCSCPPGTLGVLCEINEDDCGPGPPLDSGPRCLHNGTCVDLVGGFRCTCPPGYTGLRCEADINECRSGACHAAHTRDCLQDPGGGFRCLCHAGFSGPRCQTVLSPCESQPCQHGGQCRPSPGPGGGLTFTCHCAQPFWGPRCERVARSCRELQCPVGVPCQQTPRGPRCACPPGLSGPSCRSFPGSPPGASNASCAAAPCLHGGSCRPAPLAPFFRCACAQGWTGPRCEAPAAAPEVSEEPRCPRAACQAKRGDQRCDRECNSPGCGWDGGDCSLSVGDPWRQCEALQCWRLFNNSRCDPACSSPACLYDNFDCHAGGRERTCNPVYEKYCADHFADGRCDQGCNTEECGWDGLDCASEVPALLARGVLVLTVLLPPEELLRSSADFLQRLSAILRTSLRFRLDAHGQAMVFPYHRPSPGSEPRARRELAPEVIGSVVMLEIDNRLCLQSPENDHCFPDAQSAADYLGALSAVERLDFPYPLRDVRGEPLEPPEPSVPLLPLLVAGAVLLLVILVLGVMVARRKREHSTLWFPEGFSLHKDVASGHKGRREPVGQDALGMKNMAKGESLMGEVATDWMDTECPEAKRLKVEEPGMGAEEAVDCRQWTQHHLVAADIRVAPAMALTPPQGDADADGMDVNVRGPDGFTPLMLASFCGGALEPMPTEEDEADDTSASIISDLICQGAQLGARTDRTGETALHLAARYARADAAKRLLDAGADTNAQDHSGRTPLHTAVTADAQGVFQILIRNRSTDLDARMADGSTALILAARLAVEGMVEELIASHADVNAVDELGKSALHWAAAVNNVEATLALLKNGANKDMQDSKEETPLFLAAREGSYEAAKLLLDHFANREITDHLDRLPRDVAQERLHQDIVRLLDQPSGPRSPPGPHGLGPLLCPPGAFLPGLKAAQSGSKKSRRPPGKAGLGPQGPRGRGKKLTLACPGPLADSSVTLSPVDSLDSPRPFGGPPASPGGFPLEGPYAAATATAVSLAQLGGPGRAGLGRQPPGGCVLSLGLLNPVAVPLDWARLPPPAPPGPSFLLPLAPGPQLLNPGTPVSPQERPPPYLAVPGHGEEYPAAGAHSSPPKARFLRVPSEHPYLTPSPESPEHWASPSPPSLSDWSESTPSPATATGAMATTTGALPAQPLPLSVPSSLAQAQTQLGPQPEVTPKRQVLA
Chain of Follistatin-related protein 3 (Homo sapiens) (O95633 whole entry, looked up): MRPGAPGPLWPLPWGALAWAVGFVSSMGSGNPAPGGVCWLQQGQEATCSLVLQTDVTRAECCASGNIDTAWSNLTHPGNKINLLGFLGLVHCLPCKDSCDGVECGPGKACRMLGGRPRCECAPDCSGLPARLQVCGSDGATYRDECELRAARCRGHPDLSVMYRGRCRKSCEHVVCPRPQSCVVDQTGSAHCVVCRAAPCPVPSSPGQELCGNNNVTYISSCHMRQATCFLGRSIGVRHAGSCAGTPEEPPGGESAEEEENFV
Chain of Fibroblast growth factor 10 (Homo sapiens) (O15520 whole entry, looked up): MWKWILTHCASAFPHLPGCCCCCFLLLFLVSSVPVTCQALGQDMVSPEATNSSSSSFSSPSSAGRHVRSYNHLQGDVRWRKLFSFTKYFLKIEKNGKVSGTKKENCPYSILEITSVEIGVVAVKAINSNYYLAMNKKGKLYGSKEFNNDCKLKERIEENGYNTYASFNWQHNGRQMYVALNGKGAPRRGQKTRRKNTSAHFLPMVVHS
Chain of Dickkopf-related protein 1 (Homo sapiens) (O94907 whole entry, looked up): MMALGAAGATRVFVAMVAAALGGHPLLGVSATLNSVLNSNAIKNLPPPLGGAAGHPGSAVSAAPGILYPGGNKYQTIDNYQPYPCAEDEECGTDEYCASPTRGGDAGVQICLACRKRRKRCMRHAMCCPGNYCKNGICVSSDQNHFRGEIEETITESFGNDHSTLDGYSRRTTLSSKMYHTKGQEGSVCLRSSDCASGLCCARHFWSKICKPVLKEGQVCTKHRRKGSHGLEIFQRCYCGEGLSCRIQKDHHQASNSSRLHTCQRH

SMILES | composite z-score [1] | z-score [2] | z-score [3] | z-score [4] | composite z-score [5] | z-score [6] | composite z-score [7] | composite z-score [8] | composite z-score [9] | composite z-score [10] | composite z-score [11] | composite z-score [12] | composite z-score [13] | z-score [14] | composite z-score [15] | composite z-score [16] | composite z-score [17] | composite z-score [18] | composite z-score [19] | composite z-score [20]
O=C1[C@H]2[C@H]3[C@H](O)[C@H](O)CC(=NO[C@@H]4O[C@H](CO)[C@@H](O)[C@H](O)[C@H]4O)[C@@H]3CC[C@H]2C(=O)N1Cc1ccccc1 | 0.346 | -0.3 (inactive) | -0.13 (inactive) | -0.556 (inactive) | 0.218 | 0.0628 (inactive) | -0.103 | 0.574 | 0.433 | 0.0673 | 0.133 | -0.195 | -0.269 | -0.847 (inactive) | 0.503 | -0.817 | 0.331 | -0.0746 | -0.0034 | -1.43
C=CC[C@]1(C(=O)NCc2ccccc2)N=C(c2ccc(OCCCO)cc2)O[C@H]1c1ccccc1 | 1.55 | 0.159 (inactive) | -0.46 (inactive) | 6.37 (inactive) | 3.28 | 0.568 (inactive) | -0.0238 | 0.119 | 0.778 | -0.137 | 0.689 | 0.213 | 1.06 | 0.332 (inactive) | 0.462 | 0.165 | -0.29 | 0.291 | -0.328 | 0.173
O=C1NC(=O)C2C1C=CC(C(O)Cc1ccccc1)N2Nc1ccccn1 (stereo not given) | 0.185 | -0.47 (inactive) | 1.21 (inactive) | -1.22 (inactive) | 2.31 | 0.297 (inactive) | 0.101 | 0.0356 | 0.504 | 0.0026 | 0.0468 | 0.133 | -0.321 | -0.818 (inactive) | 0.156 | 0.0157 | 0.377 | 0.233 | 0.0833 | 0.97
C#CCCCON=C1C[C@@H](O)[C@@H](O)[C@@H]2[C@@H]3C(=O)N(Cc4ccccc4)C(=O)[C@@H]3CC[C@H]12 | 0.0491 | -0.609 (inactive) | -0.216 (inactive) | -1.49 (inactive) | -0.172 | -0.0603 (inactive) | -0.0294 | 0.407 | 0.297 | -0.102 | 1.43 | -0.369 | -0.417 | -0.658 (inactive) | 0.388 | 0.147 | 1.03 | 0.29 | 0.525 | 0.269
COc1ccc(OC[C@H]2Cc3c(-c4ccccc4)nc4c(c3CO2)CN(CCOc2ccccc2)CC4)cc1 | 1.53 | -0.721 (inactive) | -2.44 (inactive) | -0.42 (inactive) | 1.32 | 0.258 (inactive) | 0.0534 | 0.476 | 1.1 | 0.03 | 1.07 | 0.521 | -0.233 | -1.47 (inactive) | 0.883 | 0.94 | 0.487 | 1.03 | 0.85 | 0.726
CC(C)[C@@H](OCc1ccccc1)[C@H](C)C=NO[C@H](C)c1cn([C@H](CO)Cc2ccccc2)nn1 | 1.55 | -2.33 (inactive) | -3.29 (inactive) | -1.26 (inactive) | 0.825 | -0.671 (inactive) | -0.153 | 0.453 | 0.712 | -0.0828 | 0.45 | -0.25 | -0.566 | -0.652 (inactive) | 0.503 | 0.562 | 0.173 | 0.474 | 0.804 | -0.172
CC(CCC(=O)OC[C@H]1O[C@H](C#Cc2ccccc2)C=C[C@@H]1Oc1ccc(C)cc1)=NOC[C@@H](O)[C@H]1O[C@@H]2OC(C)(C)O[C@@H]2[C@H]1O | -0.753 | 0.349 (inactive) | -0.0762 (inactive) | 0.823 (inactive) | 0.563 | 0.142 (inactive) | -0.352 | -0.333 | -1.74 | -0.342 | 0.373 | -0.339 | -0.505 | 0.29 (inactive) | -0.369 | -0.579 | -1.03 | -0.638 | -0.335 | 0.302
Cn1c(=O)n2n(c1=O)[C@H]1[C@H](O)[C@@H]3O[C@@H]3C(=NOC[C@@H](O)COCc3ccco3)[C@H]1CC2 | 0.188 | 0.0859 (inactive) | 0.171 (inactive) | -0.36 (inactive) | 0.14 | -0.0342 (inactive) | -0.171 | 0.426 | 0.775 | 0.0574 | 0.608 | -0.198 | -0.505 | -0.695 (inactive) | 0.131 | 0.698 | 0.475 | 0.541 | 0.0999 | 0.0409
CCOC(=O)CCN1C(=O)[C@H]2[C@H]3[C@H](O)[C@H](O)CC(=O)[C@H]3CC[C@H]2C1=O | 0.0774 | 0.184 (inactive) | -0.373 (inactive) | 0.341 (inactive) | 0.35 | 0.355 (inactive) | -0.225 | 0.387 | 0.295 | -0.0381 | -0.0527 | -0.202 | -0.723 | -1.11 (inactive) | 0.685 | 0.765 | 0.4 | 0.565 | 0.745 | -0.0903
